Among all 65,000 compounds or so, about 2,100 (3.2%) showed an effect of 50% or more. The median lay at about -52%. Only a selection was taken, and strong results are over-represented in it overall.
System: Plasmodium falciparum
Experiment: Screen against P. falciparum Asexual Blood Stage (ABS), at 5uM
Format: functional, Dd2
Conditions: tested at 5 uM

| Compound | INHIBITION [%] |
| --- | --- |
| Cc1cc(C[C@@H]2CCC[C@H]2NCc2cccc(F)c2F)on1 | -58.5 |
| COc1ccc(-c2n[nH]c(C)c2CC(=O)NCC2CCOCC2)cc1 | 6.29 |
| Cc1c(Cl)cccc1S(=O)(=O)N1CCC(S(=O)(=O)c2nncn2C)CC1 | -68.7 |
| Cc1ccc(-c2cc(CN3CCc4cnc(C)nc4C3)on2)cc1 | -29 |
| CCn1ccnc1CN1CCN(C(C)C(=O)N2CCCC2)CC1 (configuration not stated) | -81.3 |
| c1ccc(Cc2noc(CN3CCCCC3Cn3cncn3)n2)cc1 (configuration not stated) | -14.9 |
| Cc1nc(C(=O)N(C)CC2CCCO2)nn1-c1ccccc1C(C)C (configuration not stated) | -143 |
| CC1CCCN(Cc2csc(-c3ncccn3)n2)CC1 (configuration not stated) | -29.2 |
| OC(CNCCn1cccn1)c1cccc(Br)c1 (configuration not stated) | 64.3 |
| CN1CCCC(c2nccnc2-c2cccc(C(F)(F)F)c2)C1 (configuration not stated) | 68.7 |
| Cn1nc(C2CCCN(Cc3ccc(F)cc3F)C2)c2nccnc21 (configuration not stated) | -79 |
| Cc1cc(Cl)cc(C)c1CNC1CCN(CC(=O)N(C)C)CC1 | 54.4 |
| CN(C)CCNC(=O)CCC1CCN(C(=O)c2ccc(Cl)cc2O)CC1 | -57.2 |
| CCOCCN1CCC(C(=O)c2cc(F)ccc2F)CC1 | 5.36 |
| Cc1ncccc1NC(=O)c1nc2c(n1C)CCN(C(=O)C1CC1)C2 | -117 |
| COc1ccc(CN2C[C@@H](CN(C)C)[C@@H](CO)C2)cc1CN1CCCC1 | -71 |
| CCCc1noc(CN2CCN(CCO)CC2)n1 | 50.5 |
| c1ccc(Cn2cccn2)c(CN2CCCCC2CCn2ccnc2)c1 (configuration not stated) | 64.4 |
| CCOCc1nc2c(c(N(C)Cc3snnc3C)n1)CCNCC2 | -48 |
| O=C(c1cccnc1)N1CCCC1c1cc[nH]n1 (configuration not stated) | -66.5 |
| Cc1cc(O)ncc1NS(=O)(=O)c1cccc(F)c1F | -123 |
| CN(C)[C@@H]1CCN(C(=O)c2cccn2C)[C@H]1Cc1cnn(C)c1 | -109 |

| Compound | INHIBITION [%] |
| --- | --- |
| Cc1cc(C(=O)N2C[C@@H]3COC[C@]3(CN(C)C)C2)sc1C | -113 |
| O=C(c1cccc(Cn2ccnc2)c1)N1CCCC(n2cccn2)C1 (configuration not stated) | 61.4 |
| CN(C)C(=O)N1CCC(c2nc3ccc(-c4ccccc4)cn3n2)CC1 | -52.3 |
| Cc1ccsc1CN(CCN(C)C)C(=O)c1ccc(C#N)nc1 | 46.5 |
| Cc1cc(F)ccc1-c1ccccc1CC1CNCCNC1=O (configuration not stated) | 49.3 |
| CCC(CN1CCCC1)n1cncc1-c1cnn(Cc2ccccc2)c1 (configuration not stated) | 44.8 |
| O=C(C1CCCC1)N1CCC(C2CCN(Cc3ccc(Cl)cc3)C2)CC1 (configuration not stated) | 64.3 |
| CSCCCN1CCCC(Cn2ccnc2)C1 (configuration not stated) | -62 |
| Cc1ncc(CN2CC[C@@](C)(O)[C@H](Oc3cccc(F)c3)C2)cn1 | -18.7 |
| O=C([C@H]1CCCO1)N1CCC2(CCCN(CCOc3ccccc3)C2)C1 (some centres not stated) | -41 |
| CCc1cc(C(=O)N2CCCC(Cc3ccc(NC)nn3)C2)on1 (configuration not stated) | -89.6 |
| O=S(=O)(c1ccccc1F)N1CCCC(c2nccs2)C1 (configuration not stated) | -129 |
| COc1cc2c(cc1CN1C[C@@H](CN3CCOCC3)[C@@H](CO)C1)CCC2 | 21.7 |
| Cc1[nH]c2ccccc2c1-c1ccnc(N[C@H](CO)CC(C)C)n1 | 51.9 |
| COc1ccc(CN2C[C@H](OCC3CCOCC3)[C@H]3COC[C@H]32)cc1 | -12.7 |
| COCC1CC2(CCN(Cc3ccc(C)o3)CC2)CN1C(C)C (configuration not stated) | 34.5 |
| CN(CCc1ccccn1)Cc1nccn1Cc1ccccc1 | 57.9 |
| CN1CCCC2(CCN(S(=O)(=O)c3ccc(-c4cnco4)s3)C2)C1=O (configuration not stated) | -16.8 |
| Cn1ncc2c1NC(=O)CC2c1ccccc1Br (configuration not stated) | -46.4 |
| CCc1ccc(CN(C)C(=O)c2cnc3c(c2)nc(N)n3CC)nc1 | -20.9 |
| CC1CN(Cc2ccccc2)CCCN1CCS(C)(=O)=O (configuration not stated) | 39.2 |
| Cc1cccnc1C(Cc1ccsc1)NCc1cnc(N(C)C)nc1 (configuration not stated) | 66.6 |

| Compound | INHIBITION [%] |
| --- | --- |
| Cc1cc(O)c(OCC(=O)Nc2nc3c(s2)CCCCC3)cn1 | -94.4 |
| Cc1cccc(CNC2CCCc3c2cnn3C)c1 (configuration not stated) | -37.4 |
| CC1CCCN(CCNC(=O)c2ccn(-c3cccc(F)c3)n2)C1 (configuration not stated) | 68 |
| CC(Cc1ccco1)NC(=O)Nc1ccc(N(C)C)nc1 (configuration not stated) | -297 |
| CC(NCC(N)=O)c1c(F)cccc1Cl (configuration not stated) | -21.3 |
| O=C1NCCCC12CCN(Cc1ccc(SC3CCCCC3)o1)C2 (configuration not stated) | 56.4 |
| Cn1ccnc1C(O)(CCNCc1ccco1)C(F)(F)F (configuration not stated) | 64.6 |
| CC(C)(C)n1ncc2c1CCCC2NCc1ccc2ncccc2c1 (configuration not stated) | -1.42 |
| O=C(NCCn1ccnc1)N1CCCC1c1ccc2c(c1)OCCO2 (configuration not stated) | 51.2 |
| CCc1ccc2nc(C)cc(C(=O)N[C@@H]3CCCNC3)c2c1 | 64.5 |
| CCOC(=O)c1nc(COc2ccc(CC(N)=O)cc2)no1 | -26 |
| COCC1CN(C(=O)COc2ccccc2)Cc2ncn(C)c21 (configuration not stated) | -14.4 |
| O=C(Nc1ccncc1)NC1CCN(c2ccccc2OC(F)F)C1 (configuration not stated) | 64.4 |
| CC(C)Cn1cncc1CNC(=O)c1cccc(CC2CCNCC2)c1 | -83.2 |
| Nc1cc(-c2c[nH]nc2C2CCN(C(=O)C3CCCC3)C2)ccn1 (configuration not stated) | -27.3 |
| CC(C)N1CCC(c2cnc(-c3cncnc3)cn2)CC1 | -18 |
| CN1CCCc2cc(-c3cncn3CC(=O)NC(C)(C)C)ccc21 | -38.6 |
| Cn1nc(C2CCCN(Cc3ccccc3)C2)c2nccnc21 (configuration not stated) | -26.5 |
| Cn1ccnc1CCNC(=O)C1CCCN(Cc2cccc(F)c2)C1 (configuration not stated) | 59.3 |
| Cc1cc2n(n1)CCN(c1nc(N)nc3c1CCNCC3)C2 | -75.3 |
| Cc1ccc(CNCC2CCN(CC(O)c3ccccc3)CC2)o1 (configuration not stated) | 62.5 |
| CC(C)C(=O)N1CCCC2(CCCN2CC2CCCC2)C1 (configuration not stated) | 62 |

| Compound | INHIBITION [%] |
| --- | --- |
| O=C(CCN1CCCC(CC2CC2)(C(=O)O)C1)NC1CCCC1 (configuration not stated) | -79.9 |
| CCCn1ccnc1CN1CCC(O)(CN2CCCCC2)C1 (configuration not stated) | 18.6 |
| COc1ccc(C(=O)CCC(=O)NCc2c(C)noc2C)cc1F | -164 |
| CC(O)CN1CCC(CN(C)C(=O)NC2CC2)CC1 (configuration not stated) | -50.7 |
| CCC(NCc1ccccn1)c1ccccc1OCC(=O)NC (configuration not stated) | -27.1 |
| Cc1nn(CCO)c(C)c1CNC1CCOc2ccccc21 (configuration not stated) | -36 |
| CCCn1ccnc1-c1nccn1CCn1cnnc1 | -36 |
| Cc1ccc(CNC(=O)c2ccc(=O)n(C)n2)c(OCC2CC2)c1 | -124 |
| O=C(Nc1ccccn1)NC1CCN(c2ccccc2OC(F)F)C1 (configuration not stated) | 8.94 |
| O=C(Nc1cccnc1-n1cccn1)N1CCCC(N2CCCC2)C1 (configuration not stated) | 26.8 |
| COCCN(CCOC)C(=O)c1cnn(C)c1C | -57.9 |
| Cn1ccnc1C(=O)N[C@@H]1CN(CC2CCOCC2)[C@@H]2CCCO[C@@H]21 | -60 |
| COCCN1C(=O)CO[C@H]2CN(Cc3ccccc3Cl)C[C@@H]21 | -123 |
| NC(=O)c1cc(C2CCCN(CCCOc3ccc(F)cc3)C2)n[nH]1 (configuration not stated) | -96.5 |
| CN(C)CC1(O)CCCN(c2nc(-c3ccccc3)no2)CC1 (configuration not stated) | -61.2 |
| Cn1cc(CN2CCc3ccc(=O)n(CC4CC4)c3CC2)cn1 | -67.9 |
| CC1CCCN(C(=O)c2ccc(N(C)Cc3cnn(C)c3)nc2)C1 (configuration not stated) | -222 |
| OCCN1CCc2[nH]nc(C(c3ccccc3)c3ccccc3)c2C1 | 61.7 |
| CC1CCN(C(=O)C(C)N2CCN(c3nccs3)CC2)CC1 (configuration not stated) | -55.4 |
| Cc1nn(C)c(C)c1C1CCCN1C(=O)c1ccc(N(C)C)nc1 (configuration not stated) | -54.2 |
| COC[C@]1(O)CCN(c2cc(C3CC3)ncn2)CC1(C)C | -106 |
| CO[C@H]1CN(C(=O)OC(C)(C)C)CC1NCc1ccoc1 (some centres not stated) | -73.1 |

| Compound | INHIBITION [%] |
| --- | --- |
| Cc1ccc(CS(=O)(=O)NCc2ccco2)cc1 | -31.4 |
| CN(Cc1ccco1)C1CCC12CCN(C(=O)c1ccncc1)CC2 (configuration not stated) | 38.3 |
| Cc1cc(CN2CCN(C(=O)NC(C)c3cccnc3)CC2)no1 (configuration not stated) | 49.7 |
| CC(CNC1CCN(c2ccccn2)CC1)Oc1ccc(F)cc1 (configuration not stated) | 49.1 |
| CNC(=O)c1cn2cc(-c3ccccc3Cl)n(CC=C(C)C)c(=O)c2n1 | 68.2 |
| CC1CCCN(Cc2ccc(C(N)=O)cc2)C1 (configuration not stated) | -118 |
| O=C(OCC1CCN(c2ccccc2)C1)c1cscn1 (configuration not stated) | 0.13 |
| CN(C)CCN1CCCC12CCN(C(=O)c1ccoc1)CC2 | -39 |
| O=C(C1CCCN(Cc2ccccc2)C1)N1CCc2sccc2C1 (configuration not stated) | 12.7 |
| CCOc1ccc(Cl)c(C(=O)NCCC(=O)Nc2ccccn2)n1 | 31.1 |
| Cn1cc(NC(=O)N2CCC(OCc3ccccc3)CC2)ccc1=O | 43.6 |
| COc1ccc(C(C)NC(=O)C2CCN(S(C)(=O)=O)CC2)cc1C (configuration not stated) | -118 |
| OCCN1CCC2(CCc3cc(-c4ccoc4)ccc32)CC1 | 61.2 |
| COc1ccc(-c2csc3c2c(N)nc(=O)n3CC(N)=O)cc1 | -61.4 |
| Cc1cc(-c2nccs2)nc(C2CCN(Cc3ccncc3)CC2)n1 | -25.9 |
| Cc1noc(CN2C[C@@H]3CC[C@H]2CN(C2Cc4ccccc4C2)C3)n1 | 3.93 |
| CCCc1cnc(C)nc1N1CCC(Cn2cc(CO)nn2)CC1 | -65.7 |
| O=C(NCc1cccnc1)[C@@H]1C[C@H]2[C@H](CCN2c2ncccn2)O1 | -112 |
| CC1c2ccsc2CCN1Cc1cc2c(cc1O)OCO2 (configuration not stated) | 27.2 |
